Screening results from PubChem.
Pf apPOL block: Pf-apPOL DNA polymerase inhibition; Recombinant Pf-apPOL, molecular beacon fluorescence, 1.5 h; inhibition, % at 10 µM; 210,000 compounds, 0.25% hits
mHTT-CaM PPI inh: mHTT-calmodulin interaction abrogation | P42858 | AlphaScreen His-mHTT/GST-CaM binding, luminescence | inhibition, % at 15 µM | 190,000 compounds, 3.6% hits;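 also: 0% = both proteins with DMSO and 100% = one protein alone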
Active calls of the source: *; . = no result shown; ! = repeats disagree. The sample as a whole holds a higher share of hits than the screen did. Rule as the data show it: active = inhibition above about 50%; inactive = the rest.

SMILES	Pf apPOL block	mHTT-CaM PPI inh
COc1ccc(-c2n[nH]c3c2C(c2ccc(OC)c(OC)c2)N(c2ccccc2)C3=O)cc1 (centres undefined)	-4	19
O=C(Nc1nccs1)c1ccc(NC(=O)c2ccccc2[N+](=O)[O-])cc1	-3	13
O=C(OCC1OC(O)C(O)(COC(=O)c2cc(O)c(O)c(O)c2)C1O)c1cc(O)c(O)c(O)c1 (centres undefined)	64*	.
CN(C)CCNc1ncnc2c1sc1nc(N3CCOCC3)c3c(c12)CC(C)(C)OC3	0	3
COc1cc(OC)c2c(-c3ccccc3)cc(=O)oc2c1C(CCN1CCN(c2ccccc2)CC1)c1ccc(N(C)C)cc1 (centres undefined)	-6	69*
CCC(=O)NC(c1ccc(C)cc1)c1cc([N+](=O)[O-])c2cccnc2c1O (centres undefined)	-5	100*
CCCNC(=O)c1cn2ccnc(-c3ccccc3)c2n1	7	0
CCCn1c(C(=O)N2CCOCC2)cc2sc(C)cc21	-4	29
Cc1ccc(NC(=O)C2CC(=O)N(c3ccc4oc(C)nc4c3)C2)cc1 (centres undefined)	-1	-4
CCN1C(=O)/C(=C\c2nc3ccccc3c(=O)n2-c2ccccc2C)c2ccccc21	-2	63*
O=C(c1cccc2c1NC(c1ccc(Cl)cc1Cl)C1CC=CC21)N1CCOCC1 (centres undefined)	13	16
NC(=O)c1ccccc1NC(=O)c1ccccc1[N+](=O)[O-]	-4	2
Cc1cccc(Oc2nccnc2N2CCC(C(=O)NCc3ccccc3Cl)CC2)c1	-14	-2
Cc1ccc(/C=C2\C(=O)Nc3ccc(F)cc32)cc1	0	48
CCCCN(CC)CCNC(=O)C1=C(C)C(=O)OC12CCCCC2	-3	-4
Clc1ccc2c(c1)C1CC(c3cccs3)=NN1C1(CCCC1)O2 (centres undefined)	-6	78*
CCOc1ccc(N=C2C(=O)N(CN3CCCCC3)c3ccccc32)cc1	12	65*
CC(C)c1noc(C2CCCCN2CC(=O)Nc2ccccn2)n1 (centres undefined)	-1	-3
C=C(C)COc1ccc2c(-c3cc4cccc(OC)c4oc3=O)cc(=O)oc2c1	-2	6
COc1cccc(C(=O)N2CCC(c3noc(-c4cccc(OC)c4)n3)CC2)c1	-2	6
O=C(NCc1ccccc1)c1cccc(N2CCNC(c3ccccc3)C2)n1 (centres undefined)	-23	22
CCOc1ccc(CN2CCc3nc(N4CCC(C)CC4)ncc3C2)cc1OCC	2	43
CCCc1[nH]nc2c1C1(CC[C@H]3COC1O3)C(C#N)=C(N)O2 (some centres undefined)	.	0
CCOc1ccccc1CN1CCc2nc(N3CCN(c4ncccn4)CC3)ncc2C1	-4	100*
N#CC1=C(N)Oc2n[nH]c(-c3ccccn3)c2C1c1ccc(O)cc1 (centres undefined)	-2	80*
SMILES	Pf apPOL block	mHTT-CaM PPI inh
CC(C)Cn1c(CC2CCN(C(=O)Nc3ccccc3)C2)nc2cccnc21 (centres undefined)	-8	1
O=C1[C@H](Cc2ccccc2)NCCCC[C@H](c2ccc(Cl)cc2)N1Cc1ccc(Cl)cc1	-6	11
COc1ccc(Cl)cc1Nc1ncnc2sc3c(c12)CCC(C)C3 (centres undefined)	1	-6
CN(C)S(=O)(=O)N1CCN(Cc2nc3ccccc3[nH]2)CC1	-4	-15
C=CC[n+]1ccc(/C=C/c2ccccc2O)c2ccccc21	-4	69*
CCN1C(=O)Cc2cc(C(=O)N3CCN(c4ccccc4Cl)CC3)ccc21	-6	27
CC(=O)N1CCCN(C2=Nc3ccc(C)cc3Oc3ccccc32)CC1	-6	54*
N#CC1=C(N)Oc2n[nH]c(-c3ccc(Cl)c(Cl)c3)c2C1c1cccc(O)c1 (centres undefined)	0	100*
CCN1c2cc(C(=O)NCc3cccc(Cl)c3)ccc2C(=O)N2CCCCC21 (centres undefined)	-2	-58
CCN1c2cc(C)ccc2-n2cccc2C12CCN(C(=O)Nc1ccc(F)cc1F)CC2	-6	52*
COc1cccc2c1NC(c1ccc([N+](=O)[O-])cc1)C1CC=CC21 (centres undefined)	5	70*
CCN(c1ccc(OC)cc1)S(=O)(=O)c1ccc2[nH]c3c(c2c1)CCCCC3	-3	70*
O=C(CN1c2ccccc2Sc2ccccc21)NN=Cc1ccco1	62*	.
CC1CN(S(=O)(=O)c2ccc3[nH]c4c(c3c2)CCCC4)c2ccccc2O1 (centres undefined)	-4	96*
COc1ccc(-c2csc(N)n2)cc1OC	-2	18
Cc1nc(-c2ccc(F)cc2)nc2c1CC(=O)N2Cc1cccs1	-4	-6
Cc1ccc(F)cc1NC(=O)c1cc2cc(Cl)ccc2oc1=O	-5	8
O=C(Nc1nccs1)C(c1ccccc1)N1CCOCC1 (centres undefined)	-2	-13
Cn1cc2c3c(cccc31)CN(C(=O)Cc1ccccc1Cl)CC2	-3	50*
C=CCn1c(N=Cc2ccc(Cl)cc2)nc2ccccc21	0	1
O=C1[C@H](Cc2ccccc2)NC/C=C\C[C@@H](c2ccc(Cl)cc2)N1Cc1ccccc1	-3	93*
CC(C)n1c(C2CCN(C(=O)c3ccc(C#N)cc3)C2)nc2ccncc21 (centres undefined)	0	5
CC(=O)NC1C(O)OC(CO)C(O)C1O (centres undefined)	-16	.
Cc1ccc(N=Cc2cc(Br)cc(Cl)c2O)c(O)c1	1	38
Cc1cccc(NC2=C(N3CCOCC3)C(=O)c3ccccc3C2=O)c1	-3	29
SMILES	Pf apPOL block	mHTT-CaM PPI inh
O=[N+]([O-])c1ccc(S(=O)(=O)N2CCN(c3ncccn3)CC2)cc1	99*	-3
COc1ccc(C=C2SC(=S)N(CC(=O)NC3CCCC3)C2=O)cc1OC	-4	-4
O=C1Nc2ccc(Br)cc2C1(O)Cc1ccccn1 (centres undefined)	-8	6
CC(CCc1ccccc1)NC(=O)c1cc2n(n1)CCCN(Cc1cccc(F)c1)C2=O (centres undefined)	1	-1
O=C(O)c1ccc([N+](=O)[O-])c2c1NC(C1CC=CCC1)C1CC=CC21 (centres undefined)	2	41
N#CC1=C(N)Oc2c(C=Nc3ccccc3)ccc(O)c2C1c1cccc([N+](=O)[O-])c1 (centres undefined)	-4	100*
CCN(CC)C(=O)Oc1ccc2c(-c3cc4cccc(OC)c4oc3=O)cc(=O)oc2c1	-4	-2
CC(C)C(=O)NC1CCc2[nH]c3ccc(Br)cc3c2C1 (centres undefined)	-9	53*
COc1ccc(C2CC(c3ccccc3OC)n3nc(N)nc3N2)cc1 (centres undefined)	-4	2
O=c1oc2ccc(Cl)cc2cc1-c1nc2ccccc2[nH]1	0	-4
O=C(CCSc1ccc(Cl)cc1)N1CCN(c2ccc(F)cc2)CC1	-6	15
CCOC(=O)c1sc(N2N=C(C)/C(=C\c3ccc(CC)s3)C2=O)nc1C	.	6
Clc1ccccc1CSc1nc(NCc2ccco2)c2ccccc2n1	-4	19
O=C1C=CC(=O)C(c2cc(C(F)(F)F)ccc2Cl)=C1	-3	60*
COc1cccc(NC(=O)N2CCCC3(C2)Nc2ccccc2NC3=NC(C)(C)C)c1 (centres undefined)	2	12
Cc1ccc(C(c2ccc(C)o2)c2cc(Br)cc([N+](=O)[O-])c2O)o1	4	42
O=[N+]([O-])c1cccc(/C=C/c2ccc3ccccc3n2)c1	-4	1
